Reference: PubChem BioAssay (Tox21)
Inconclusive results are not listed. Calls of active or inactive are those of the source. Calls come from the whole dose curve; as a rule, active = well fitted inhibition curve with a large enough effect in the signal ratio in the repeat runs (not every such curve was filed as active); inconclusive = weak or mixed curves, or effect the other way; inactive = no such curve, though single readings can be large or run the other way; the % refers to the signal ratio.

target: Bile acid receptor (Homo sapiens) (UniProt Q96RI1); experiment: qHTS assay to identify small molecule antagonists of the farnesoid-X-receptor (FXR) signaling pathway (AID 743217); conditions: HEK293T FXR-UAS-bla, beta-lactamase ratio, CDCA-stimulated, 16 h; series mostly up to 62.6 µM; activity change, negative = inhibition: at the top concentration
Description: U.S. Tox21 Program National Center for Advancing Translational Sciences [NCATS] NIH Chemical Genomics Center [NCGC] U.S. Environmental Protection Agency [EPA] National Institutes of Environmental Health Sciences [NIEHS] National Toxicology Program [NTP] U.S. Food and Drug Administration [FDA] Tox21 Assay Overview: The farnesoid-X-receptor (FXR), a nuclear hormone receptor, is highly expressed in liver, intestine, kidney and adrenal cortex. Natural ligands of FXR are the bile acids (Cholic acid, Chenodeoxy cholic acid etc). FXR is an important regulator of diverse metabolic pathways, including the bile acid homeostasis, lipid and glucose metabolisms. FXR regulates the expression of target genes by binding either as a monomer or as a heterodimer with the retinoid X receptor (RXR). Numerous studies have reported that FXR exerts protective function during cholestasis, diabetes, liver regeneration, and cancer. To identify compounds that inhibit FXR signaling, GeneBLAzer FXR-UAS-bla HEK 293T cell line (Invitrogen, Carlsbad, CA) containing a beta-lactamase reporter gene under the control of a UAS response element was used to screen the Tox21 10K compound library.
Tox21 Assay Protocol Summary: FXR-bla cells were dispensed at 5000 cells/5uL/well in 1536-well black wall/clear bottom plates using a Multidrop Combi (Thermo Fisher Scientific, Waltham, MA) dispenser. After the assay plates were incubated at 37C and 5% CO2 for 5 h, 23 nL of compounds dissolved in DMSO, positive controls or DMSO only was transferred to the assay plate by a Pintool station (Kalypsys, San Diego, CA), followed by addition of 1 uL Chenodeoxycholic acid (50 uM, final concentration in the wells). The assay plates were incubated at 37C for 16 h. After 1 uL of LiveBLAzerTM B/G FRET substrate was added using a Bioraptr Flying Reagent Dispenser (FRD) workstation (Beckman Coulter, Indianapolis, IN), the plates were incubated at room temperature for 2 h, and fluorescence intensity was measured by an Envision plate reader (PerkinElmer, Shelton, CT).
% is set by controls: 0 for no effect and ±100 for the full control effect.

Bile acid receptor (Homo sapiens), sequence (Q96RI1 whole entry, looked up): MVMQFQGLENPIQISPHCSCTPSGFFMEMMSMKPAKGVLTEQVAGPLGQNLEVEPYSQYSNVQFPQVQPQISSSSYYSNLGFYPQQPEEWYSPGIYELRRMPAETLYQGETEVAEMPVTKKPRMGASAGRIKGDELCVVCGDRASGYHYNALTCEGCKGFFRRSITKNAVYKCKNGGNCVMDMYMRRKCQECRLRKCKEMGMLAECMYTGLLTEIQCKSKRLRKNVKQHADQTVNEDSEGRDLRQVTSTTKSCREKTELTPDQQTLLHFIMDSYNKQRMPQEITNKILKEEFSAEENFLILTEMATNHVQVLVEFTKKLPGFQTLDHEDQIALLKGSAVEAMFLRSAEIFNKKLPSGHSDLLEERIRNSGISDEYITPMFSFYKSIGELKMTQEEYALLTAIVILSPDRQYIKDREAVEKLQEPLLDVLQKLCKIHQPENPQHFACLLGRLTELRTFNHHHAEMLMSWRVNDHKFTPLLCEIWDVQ

| SMILES | activity change, negative = inhibition |
| --- | --- |
| CCOP(=S)(OCC)Oc1cc(-c2ccccc2)on1 | -23.1% (inactive) |
| CN(C)CCc1ccc(O)cc1 | -1.15% (inactive) |
| O=P(O)(Oc1ccccc1)Oc1ccccc1 | 3.62% (inactive) |
| CC(COc1ccc(Oc2ccccc2)cc1)Oc1ccccn1 (stereo not given) | -4.47% (inactive) |
| CCOP(=O)(OCC)OP(=O)(OCC)OCC | -2.09% (inactive) |
| O=C1OC(CCN2CCCCC2)OC1(c1ccccc1)c1ccccc1 (stereo not given) | -7.61% (inactive) |
| NC(=S)C(N)=S | -9.81% (inactive) |
| CN1CCN(C(=O)O[C@H]2c3nccnc3C(=O)N2c2ccc(Cl)cn2)CC1 | 0.972% (inactive) |
| CCCCOC(=O)c1ccccc1N | 3.48% [at 81.1 µM] (inactive) |
| CCSC(=O)N(CC)C1CCCCC1 | 2.04% (inactive) |
| COCC(=O)N(c1c(C)cccc1C)N1CCOC1=O | -0.572% (inactive) |
| COP(=S)(OC)Oc1ccc(S(N)(=O)=O)cc1 | -7.85% (inactive) |
| N#CCCC#N | 1.05% (inactive) |
| ClC(Br)Br | -0.0668% (inactive) |
| COC(=O)C1=CCCN(C)C1 | 3.38% (inactive) |
| CC(C)[N+](=O)[O-] | -0.297% (inactive) |
| Clc1cccc(N2CCNCC2)c1 | -11.7% (inactive) |
| CCOC(=O)CP(=O)(OCC)OCC | -4.22% (inactive) |
| O=S(=O)(O)C(F)(F)C(F)(F)C(F)(F)C(F)(F)C(F)(F)C(F)(F)F | 3.19% (inactive) |
| CCC#N | -4.88% [at 81.1 µM] (inactive) |

| SMILES | activity change, negative = inhibition |
| --- | --- |
| CC(C)COP(=O)(OCC(C)C)OCC(C)C | 0.0357% (inactive) |
| COC(=O)C(C)Oc1ccc(Oc2ccc(Cl)cc2Cl)cc1 (stereo not given) | 2.57% (inactive) |
| CN/C(=N\[N+](=O)[O-])NCC1CCOC1 (stereo not given) | -0.548% (inactive) |
| O=[N+]([O-])c1ccc2c3c(cccc13)CC2 | 1.98% (inactive) |
| N#CCBr | 8.27% [at 81.1 µM] (inactive) |
| CNC(=O)Oc1ccc(N(C)C)c(C)c1 | 0.707% (inactive) |
| CCCSC(=O)Cl | 1.32% [at 81.1 µM] (inactive) |
| CC(C)CC#N | -12% [at 81.1 µM] (inactive) |
| NC1=NC(=O)C(c2ccccc2)O1 (stereo not given) | 1.25% (inactive) |
| CSc1ccc(C(=O)C(C)(C)N2CCOCC2)cc1 | -9.76% (inactive) |
| CC(=O)C(Cl)Cl | 5.5% [at 81.1 µM] (inactive) |
| ClC(Cl)C(Cl)Cl | 1.9% [at 81.1 µM] (inactive) |
| O=[N+]([O-])c1cccc(O)c1 | 2.85% [at 81.1 µM] (inactive) |
| C[C@]1(O)CC[C@H]2[C@@H]3CCC4=CC(=O)CC[C@]4(C)[C@@]3(F)[C@@H](O)C[C@@]21C | -4.37% [at 81.1 µM] (inactive) |
| O=[N+]([O-])c1cccc2cccnc12 | 5.2% [at 81.1 µM] (inactive) |
| CCc1cc2c(s1)-n1c(C)nnc1CN=C2c1ccccc1Cl | 18.4% (inactive) |
| CNC(=O)Oc1ccccc1C1OCCO1 | 4.46% (inactive) |
| N#CC(CCc1ccc(Cl)cc1)(Cn1cncn1)c1ccccc1 (stereo not given) | -10.6% (inactive) |
| Nc1ccccc1Cl | 3.99% (inactive) |
| ClCCOCOCCCl | -0.403% [at 81.1 µM] (inactive) |
